# Laboratory results from ChEMBL document CHEMBL1157539, “Thousands of chemical starting points for antimalarial lead identification” (Nature, 2010).
# Test system: HepG2
# Assay: GSK_TCMDC: Percent inhibition of human HepG2 cell line. Test compounds present at 10uM.
# Format: functional
row,Compound,Inhibition
1,COc1ccc(/N=[N+](\[O-])c2ccccc2/[N+]([O-])=N/c2ccc(OC)cc2)cc1,13%
2,CCCCCCNC(=O)C1Cc2c([nH]c3ccc(C)cc23)C2(CCN(Cc3ccccc3)CC2)N1 (centres undefined),25%
3,COc1ccc2ncc(OC)c(CCN3CC[C@@H](NCc4ccc5c(n4)NC(=O)CS5)[C@H](O)C3)c2n1,21%
4,Cc1cccc2nc(-c3ccc(-c4ccc(NC(=O)c5cncn5C)cc4)s3)[nH]c12,49%
5,CN1CCN(c2ccnc3ccc(NC(=O)Nc4cccc5c(-c6ccncc6)cccc45)cc23)CC1,7%
6,COc1ccc(Nc2nccc(N3CCC(NC(=O)c4cccc(NC(C)=O)c4)C3)n2)cc1 (centres undefined),0%
7,Nn1c(=O)oc2ccc(Cl)cc2c1=O,4%
8,CC(=O)Nc1ccc(CN(Cc2ccc(F)cc2)Cc2ccc3c(c2)OCO3)cc1,3%
9,NCCNc1ccnc2cc(Cl)ccc12,9%
10,Cc1ccc(C)c(NC(=O)Nc2ccc(C)c(-c3ccc(C(=O)Nc4ccncc4)cc3)c2)c1,46%
11,COc1ccc(Nc2ncc3c(-c4cccc(NC(=O)Cc5cccc(F)c5)c4)c[nH]c3n2)cc1OC,24%
12,Cc1ccc(NC(=O)NC2CCN(c3ccnc4cc(Cl)ccc34)CC2)cc1.O=C(O)C(F)(F)F,4%
13,CC(C)C[C@H](NC(=O)c1cc2ccccc2s1)C(=O)N[C@H]1CCN(Cc2ccc(I)c(OC3CCN(C)C3)c2)C1.O=C(O)C(F)(F)F (some centres undefined),99%
14,COc1cc(F)c2ncc(Cl)c(CCN3CCC(NCc4ccc5c(n4)NC(=O)CS5)CC3)c2c1.Cl,18%
